# Assay results reported in paper PMC11006913.
# Biological target: HOXB4 (Homo sapiens, UniProt P17483 148-234, V174I)
# Assay: PBM; 200 nM protein, PBS
# Settings: dsDNA, one strand shown
# Sequence of HOXB4 (P17483 148-234 V174I): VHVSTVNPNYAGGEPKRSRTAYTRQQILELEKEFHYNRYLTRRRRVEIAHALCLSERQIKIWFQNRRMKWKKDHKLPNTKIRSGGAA
row,Sequence,binding signal
1,CAGCGGAC,"7.43 upbm affinity estimate (log intensity, higher = more binding, comparable within an allelic series)"
2,CCTGGAAG,"7.54 upbm affinity estimate (log intensity, higher = more binding, comparable within an allelic series)"
3,CGGGATGC,"7.57 upbm affinity estimate (log intensity, higher = more binding, comparable within an allelic series)"
4,ATCGTTCC,"9.76 upbm affinity estimate (log intensity, higher = more binding, comparable within an allelic series)"
5,GAATGAAC,"8.78 upbm affinity estimate (log intensity, higher = more binding, comparable within an allelic series)"
6,GAACATAA,"10.7 upbm affinity estimate (log intensity, higher = more binding, comparable within an allelic series)"
7,CGCCGTGC,"7.83 upbm affinity estimate (log intensity, higher = more binding, comparable within an allelic series)"
8,ATAAGCGC,"10 upbm affinity estimate (log intensity, higher = more binding, comparable within an allelic series)"
9,CTGGGGGA,"7.53 upbm affinity estimate (log intensity, higher = more binding, comparable within an allelic series)"
10,CCACAGGC,"7.85 upbm affinity estimate (log intensity, higher = more binding, comparable within an allelic series)"
11,CGGGCTGC,"7.82 upbm affinity estimate (log intensity, higher = more binding, comparable within an allelic series)"
12,GCGCGGGA,"7.49 upbm affinity estimate (log intensity, higher = more binding, comparable within an allelic series)"
13,AATCAAGG,"10.5 upbm affinity estimate (log intensity, higher = more binding, comparable within an allelic series)"
14,AGACCCGA,"7.69 upbm affinity estimate (log intensity, higher = more binding, comparable within an allelic series)"
15,CCCGTGCG,"7.88 upbm affinity estimate (log intensity, higher = more binding, comparable within an allelic series)"
16,CGGGAAAG,"7.56 upbm affinity estimate (log intensity, higher = more binding, comparable within an allelic series)"
17,ACGTGGCG,"7.6 upbm affinity estimate (log intensity, higher = more binding, comparable within an allelic series)"
18,CATTTGCG,"10.8 upbm affinity estimate (log intensity, higher = more binding, comparable within an allelic series)"
19,CGGTCACG,"7.75 upbm affinity estimate (log intensity, higher = more binding, comparable within an allelic series)"
20,AAAATTAC,"11.7 upbm affinity estimate (log intensity, higher = more binding, comparable within an allelic series)"

row,Sequence,binding signal
1,CCTGATTA,"12.4 upbm affinity estimate (log intensity, higher = more binding, comparable within an allelic series)"
2,CTCCCGGC,"7.56 upbm affinity estimate (log intensity, higher = more binding, comparable within an allelic series)"
3,ACTAATAA,"12.5 upbm affinity estimate (log intensity, higher = more binding, comparable within an allelic series)"
4,CTATTTGA,"9.85 upbm affinity estimate (log intensity, higher = more binding, comparable within an allelic series)"
5,ATTGATCC,"10 upbm affinity estimate (log intensity, higher = more binding, comparable within an allelic series)"
6,GATCGTTA,"12.8 upbm affinity estimate (log intensity, higher = more binding, comparable within an allelic series)"
7,GCTCCCCC,"7.43 upbm affinity estimate (log intensity, higher = more binding, comparable within an allelic series)"
8,CGTCGTTA,"11 upbm affinity estimate (log intensity, higher = more binding, comparable within an allelic series)"
9,CACGCCGA,"7.67 upbm affinity estimate (log intensity, higher = more binding, comparable within an allelic series)"
10,CTACCGCC,"7.48 upbm affinity estimate (log intensity, higher = more binding, comparable within an allelic series)"
11,ATCTCTTA,"9.9 upbm affinity estimate (log intensity, higher = more binding, comparable within an allelic series)"
12,CACGAGCC,"7.69 upbm affinity estimate (log intensity, higher = more binding, comparable within an allelic series)"
13,CACGTGGG,"7.46 upbm affinity estimate (log intensity, higher = more binding, comparable within an allelic series)"
14,ACGTAGCA,"7.7 upbm affinity estimate (log intensity, higher = more binding, comparable within an allelic series)"
15,AATAGCCA,"10.3 upbm affinity estimate (log intensity, higher = more binding, comparable within an allelic series)"
16,CCCGAGGA,"7.6 upbm affinity estimate (log intensity, higher = more binding, comparable within an allelic series)"
17,CGTGCCGC,"7.57 upbm affinity estimate (log intensity, higher = more binding, comparable within an allelic series)"
18,AGCTTGGA,"7.63 upbm affinity estimate (log intensity, higher = more binding, comparable within an allelic series)"
19,AACCCCCC,"7.42 upbm affinity estimate (log intensity, higher = more binding, comparable within an allelic series)"
20,CTAGGCAG,"7.88 upbm affinity estimate (log intensity, higher = more binding, comparable within an allelic series)"

# Biological target: MSX2 (Homo sapiens, UniProt P35548 130-214, R199I)
# Assay: PBM; 200 nM protein, PBS
# Settings: dsDNA, one strand shown
# Sequence of MSX2 (Homo sapiens, UniProt P35548 130-214, R199I) (P35548 130-214 R199I): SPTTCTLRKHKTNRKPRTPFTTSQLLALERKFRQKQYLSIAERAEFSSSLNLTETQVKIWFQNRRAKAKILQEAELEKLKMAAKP
row,Sequence,binding signal
1,CGGGCTGC,"9.39 upbm affinity estimate (log intensity, higher = more binding, comparable within an allelic series)"
2,GCGCGGGA,"9.54 upbm affinity estimate (log intensity, higher = more binding, comparable within an allelic series)"
3,CGTGCCGC,"9.41 upbm affinity estimate (log intensity, higher = more binding, comparable within an allelic series)"

# Biological target: ALX3 (Homo sapiens, UniProt O95076 139-225, N203Q)
# Assay: PBM; 200 nM protein, PBS
# Settings: dsDNA, one strand shown
# Sequence of ALX3 (O95076 139-225 N203Q): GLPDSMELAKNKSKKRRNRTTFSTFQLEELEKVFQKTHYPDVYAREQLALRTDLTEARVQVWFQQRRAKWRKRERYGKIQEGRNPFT
row,Sequence,binding signal
1,CTGGGGGA,"7.77 upbm affinity estimate (log intensity, higher = more binding, comparable within an allelic series)"
2,CTCCCGGC,"7.65 upbm affinity estimate (log intensity, higher = more binding, comparable within an allelic series)"
3,ACTAATAA,"8.53 upbm affinity estimate (log intensity, higher = more binding, comparable within an allelic series)"

# Biological target: MSX2 (Homo sapiens, UniProt P35548 130-214)
# Assay: PBM; 200 nM protein, PBS
# Settings: dsDNA, one strand shown
# Sequence of MSX2 (Homo sapiens, UniProt P35548 130-214) (P35548 130-214): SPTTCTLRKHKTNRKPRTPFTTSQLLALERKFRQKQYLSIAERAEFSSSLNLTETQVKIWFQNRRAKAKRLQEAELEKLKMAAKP
row,Sequence,binding signal
1,CGGGCTGC,"9.57 upbm affinity estimate (log intensity, higher = more binding, comparable within an allelic series)"
2,GCGCGGGA,"9.49 upbm affinity estimate (log intensity, higher = more binding, comparable within an allelic series)"
3,CGTGCCGC,"9.35 upbm affinity estimate (log intensity, higher = more binding, comparable within an allelic series)"

# Biological target: MSX2 (Homo sapiens, UniProt P35548 130-214, F161Y)
# Assay: PBM; 200 nM protein, PBS
# Settings: dsDNA, one strand shown
# Sequence of MSX2 (Homo sapiens, UniProt P35548 130-214, F161Y) (P35548 130-214 F161Y): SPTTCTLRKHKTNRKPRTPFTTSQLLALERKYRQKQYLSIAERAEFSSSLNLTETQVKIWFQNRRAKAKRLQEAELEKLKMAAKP
row,Sequence,binding signal
1,CGGGCTGC,"9.57 upbm affinity estimate (log intensity, higher = more binding, comparable within an allelic series)"
2,GCGCGGGA,"9.51 upbm affinity estimate (log intensity, higher = more binding, comparable within an allelic series)"
3,CGTGCCGC,"9.43 upbm affinity estimate (log intensity, higher = more binding, comparable within an allelic series)"
